DT40 TDP1 CPT = qHTS for Inhibitors of human tyrosyl-DNA phosphodiesterase 1 (TDP1): qHTS in cells in presence of CPT; Potency, µM (highest dose often 46.2 µM), without a hit: at the top dose activity change, negative = growth inhibition, most hits filed as inhibitors; chicken DT40 Tdp1-/-;hTDP1 cells + 20 nM CPT, ATP luminescence, 48 h; 420,000 tested, 12% active; further: potency means the concentration at half of the fitted maximal effect; nearly all actives have a fitted effect of over 55% in size
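Cell growth measured by CellTiter-Glo luminescence after a minimum 48 h, 37 C compound exposure with 20 nM CPT in Tdp1-knockout DT40 cells stably expressing hTDP1, seeded 400/well; qHTS titration format.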
IL-1B inflam inh = qHTS for Inhibitors of Inflammasome Signaling: IL-1-beta AlphaLISA Primary Screen | activity change, % at 57.5 µM | 360,000 tested, 4.7% active | THP-1 LPS/ATP IL-1B secretion, AlphaLISA, 16 h; active compounds read low | AID 743279, 2014; in the data active means activity change below about -50%; inconclusive means mostly about -30% to -49%
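THP-1 cells pretreated 1 hr with compounds (up to 57.5 uM final), then stimulated with LPS (250 ng/mL final) plus ATP (1.25 mM final); secreted IL-1B measured by AlphaLISA after 16 hr, decreased signal indicating inhibition.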
TDP1 cell noCPT = qHTS for Inhibitors of human tyrosyl-DNA phosphodiesterase 1 (TDP1): qHTS in cells in absence of CPT | DT40 Tdp1-/- hTDP1 cells, no CPT, ATP luminescence, 48 h | Potency, µM (doses to about 46.2 µM), inactives show at the top dose activity change, negative = growth inhibition, most hits filed as inhibitors | 420,000 tested, 15% active | AID 686978, 2013; further: potency means the concentration at half of the fitted maximal effect; nearly all actives have a fitted effect of over 55% in size
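Cells were dispensed at 400 per well, compounds added by pin tool, plates incubated ≥48 hr at 37 °C, then CellTiter-Glo added for 30 min at room temperature before luminescence reading. Line: DT40 Tdp1-/- complemented with hTDP1; camptothecin omitted.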
Six1-Eya2 blk = qHTS Assay for Inhibitors of the Six1/Eya2 Interaction. 360,000 tested, 0.56% active. activity change, % (no concentration beside the values). AID 651725, 2012. AlphaScreen GST-Six1/His-Eya2 binding, biochemical; active compounds read low. Homeobox protein SIX1 (Homo sapiens) + Protein phosphatase EYA2 (Homo sapiens), …; in the data active means activity change below about -65%; inconclusive means mostly about -30% to -63%
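AlphaScreen luminescence read after one hour at 37 °C in darkness. Pin-transferred compounds met GST-Six1 and His-Eya2 protein (5X stock 250 nM/500 nM) plus glutathione donor and Ni-chelate acceptor beads (5X, 50 ug/mL).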
CtBP-E1A inh = qHTS Assay for Inhibitors of the CtBP/E1A Interaction; CtBP / adenovirus E1A interaction (AlphaScreen); AlphaScreen GST-E1A/His-CtBP binding, 1536-well; active compounds read low; activity change, % (no concentration beside the values); 340,000 tested, 0.49% active; in the data active means activity change below about -65%; inconclusive means mostly about -30% to -63%
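In 5 uL wells, 23 nL compound meets equimolar GST-E1A and His-CtBP (5X stock 125 nM each) for 2 h, 37 °C. Beads (5X, 50 ug/mL) then 1 h, 37 °C, dark.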
TDP1 inh = qHTS Assay for Inhibitors of Tyrosyl-DNA Phosphodiesterase (TDP1) | recombinant TDP1, AlphaScreen DNA substrate cleavage | Potency, µM (highest dose often 130 µM), inactives show top-dose activity change, negative = inhibition, actives largely listed as inhibitors | 350,000 tested, 0.28% active; further: potency means the concentration at half of the fitted maximal effect; nearly all actives have a fitted effect of over 40% in size
Target sequence (Q9NUW8 whole entry, looked up): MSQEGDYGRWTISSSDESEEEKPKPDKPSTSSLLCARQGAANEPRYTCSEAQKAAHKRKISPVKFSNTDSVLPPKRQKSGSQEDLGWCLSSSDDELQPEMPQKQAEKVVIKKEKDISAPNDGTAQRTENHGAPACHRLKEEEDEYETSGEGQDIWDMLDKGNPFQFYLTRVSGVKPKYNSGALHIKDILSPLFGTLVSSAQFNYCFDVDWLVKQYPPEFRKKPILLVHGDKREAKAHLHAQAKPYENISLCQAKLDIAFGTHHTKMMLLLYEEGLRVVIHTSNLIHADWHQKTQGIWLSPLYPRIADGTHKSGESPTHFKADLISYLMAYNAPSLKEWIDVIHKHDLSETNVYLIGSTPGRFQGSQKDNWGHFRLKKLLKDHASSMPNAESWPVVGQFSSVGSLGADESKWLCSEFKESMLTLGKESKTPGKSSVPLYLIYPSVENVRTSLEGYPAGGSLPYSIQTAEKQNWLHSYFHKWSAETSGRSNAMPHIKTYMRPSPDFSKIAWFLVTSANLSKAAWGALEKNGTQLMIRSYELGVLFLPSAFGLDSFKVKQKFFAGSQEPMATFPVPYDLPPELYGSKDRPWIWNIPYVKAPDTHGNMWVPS
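Tdp1 1 nM final; 15 min RT w/ cpd; substrate 15 nM, 5 min; beads 10 ug/ml, 10 min; AlphaScreen read. Neg ctrl: no enzyme.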
Numbers without * were called inactive; ? = inconclusive; / = no result shown; ! = not active in a repeat; [ ] = remark or other dose. Compounds with a hit are over-represented: about 18% of the library has one in this group of screens. Unless noted, the call rests on the fitted dose curve; in most records, active means well fitted curve in the direction sought with a large enough effect; inconclusive means small, poorly fitted or top-dose-only effect, or another doubt; inactive means no such curve, though single readings can be large; an effect the other way counts as inactive or inconclusive. On the % scale 0 is the no-effect control and ±100 the full control effect.

SMILES | DT40 TDP1 CPT | IL-1B inflam inh | TDP1 cell noCPT | Six1-Eya2 blk | CtBP-E1A inh | TDP1 inh
COc1cc(-c2noc(C)c2C#CCO)cc(OC)c1OC | ? | -9 | 13µM*! | 10 | -20 | /
O=C(NCc1ccncc1)C1CCC(=O)N(CCc2ccc(Cl)cc2)C1 (stereo not drawn) | 2% | 25 | 11% | 9 | 8 | 1%
CC1CCN(C(=O)/C(=C/c2ccccc2Cl)c2ccccc2)CC1 | ? | -7 | ? | 2 | 10 | 2%
CCOc1ccccc1-n1c(SCC(=O)NC(C)(C)C)nnc1-c1ccoc1C | -15% | 5 | -10% | -5 | -3 | 7%
CCOc1ccc(N2C(=O)CC(N3CCN(c4ccc(C(=O)c5ccncc5)cc4)CC3)C2=O)cc1 (stereo not drawn) | ? | -3 | 21µM* | 9 | 0 | /
Cc1c(C(=O)NCC2CCCO2)oc2ccc(S(=O)(=O)N3CC(C)CC(C)C3)cc12 (stereo not drawn) | ? | 30 | ? | 0 | 0 | 7%
N#C/C(=C\c1c(Cl)cccc1Cl)c1nc2ccccc2[nH]1 | ? | -93* | -26% | -3 | 1 | 5%
O=C(c1ccccn1)N1CCN(c2ccc(C(F)(F)F)cn2)CC1 | -30% | -8 | ? | 1 | 3 | 5%
Cc1ccccc1N1C(S)=C(C#N)C(=O)NC1c1cccs1 (stereo not drawn) | ? | -6 | ? | 4 | 4 | 8%
COCc1c(C(=O)NC2CCCC2)cnn1-c1nccc(-c2ccco2)n1 | 4% | / | -16% | / | / | /
O=C1c2cc(F)ccc2OC2(CCNCC2)C12CC(c1ccccc1)=NO2 (stereo not drawn) | 15µM* | -53* | ? | 7 | -26 | 2%
CCc1cc2cc(C)cc(C)c2nc1Cl | 5% | 15 | ? | 10 | 10 | -2%
COC(=O)Nc1ccc(S(=O)(=O)N2CCCc3cccc(O)c32)cc1 | 13µM* | 56 | 10µM* | 1 | / | 2%
Cc1ccc(N(Cc2cc(=O)[nH]c3ccccc23)C(=O)C(C)C)c(C)c1 | -1% | -28 | ? | 16 | -4 | /
COc1cccc(CC2(CO)CCN(CC3=CC[C@H]4C[C@@H]3C4(C)C)CC2)c1 | ? | -55* | ? | -4 | 1 | 3%
C/C(=N\NC(=O)c1ccccc1)c1ccccc1F | 10% | -7 | 10% | 4 | 0 | 3%
COc1ccc(NC(=O)COc2nsnc2N2CCOCC2)c(OC)c1 | -26% | 4 | -10% | 4 | -18 | 3%
COc1cc(C(=O)N/N=C(\c2ccccc2)c2ccccn2)cc(OC)c1OC | 2.6µM* | 49 | 2.6µM* | -17 | ? | 8%
c1ccc(C2NCCNC2c2ccccc2)cc1 (stereo not drawn) | -11% | -9 | -4% | -2 | -1 | /
CCn1c(SCC(=O)Nc2nc(-c3ccc(C)cc3)cs2)nnc1-c1ccccc1 | ? | -55* | 18µM* | -2 | 1 | 3%
COc1cc(C(=O)NCCCc2nc3ccccc3n2CC(C)C)cc(OC)c1OC | 21µM* | / | ? | / | / | 6%
Cn1c2c(c(=O)[nH]c1=O)C(c1ccc(O)cc1)C1=C(N2)c2ccccc2C1=O (stereo not drawn) | 10µM* | ? | 23µM* | -23 | -28 | 6%
COc1ccc(C)cc1-n1nnnc1SCc1cc(=O)n2cc(C)ccc2n1 | 8.2µM* | -28 | 7.3µM* | -3 | 1 | 5%
COc1ccc(C)cc1NS(=O)(=O)c1ccc(Br)s1 | -21% | 33 | -23% | 6 | 8 | 5%
O=C(CCCn1c(SCc2cccc([N+](=O)[O-])c2)nc2ccccc2c1=O)NCC1CCCO1 (stereo not drawn) | ? | ? | 23µM* | -8 | -14 | 2%
SMILES | DT40 TDP1 CPT | IL-1B inflam inh | TDP1 cell noCPT | Six1-Eya2 blk | CtBP-E1A inh | TDP1 inh
N#CC(C#N)=C1SC(=Nc2ccccc2)C(=Nc2ccccc2)N1c1ccccc1 | 5.2µM* | -9 | 8.2µM* | 12 | 34 | /
CCS(=O)(=O)N1CCc2cc(C(=O)NCCc3ccc(OC)cc3)ccc21 | ? | / | ? | / | / | 9%
COc1ccc(C(CNC(=O)c2ccccc2C)N2CCCC2)cc1 (stereo not drawn) | -20% | -3 | -2% | -3 | -3 | 8%
CCOc1ccccc1NC(=O)Cn1c(=O)nc(-c2ccccc2F)c2cc(Cl)ccc21 | ? | / | 21µM* | / | / | -1%
Cn1c(=O)c(/C=C/c2ccccc2)nc2ccccc21 | ? | -2 | 16µM* | 36 | 10 | /
O=C(Nc1ccc(N2CCN(C(=O)c3cccs3)CC2)cc1)c1ccccc1F | ? | -62* | 18µM* | -1 | -3 | /
COc1ccccc1NC(=O)CN1CCN(c2ccc(F)cc2)CC1 | ? | 8 | ? | -4 | 0 | /
CCOC(=O)c1c(-c2ccccc2)csc1NC(=O)CSc1nc(N)cc(N)n1 | ? | -10 | 8.2µM* | -5 | -1 | 0%
CC(=O)Oc1ccc2c(c1)Oc1cc(OC(C)=O)ccc1C21OC(=O)c2ccccc21 | -10% | ? | -28% | -82* | -28 | 4%
CS(=O)(=O)c1ccc(C(=O)Nc2nc(-c3ccco3)c(-c3ccco3)s2)cc1 | ? | ? | 21µM* | ? | -17 | 10%
Cc1nc(NCc2ccccc2)[nH]c(=O)c1CCC(C)C | ? | -7 | ? | -3 | 2 | -3%
CS(=O)(=O)Nc1cccc(C2=NN(C(=O)c3ccccc3)C(c3cccs3)C2)c1 (stereo not drawn) | 21µM* | -29 | ? | 6 | 2 | /
O=C(N/N=C/c1c[nH]c2ccccc12)c1cc(-c2cccc3ccccc23)n[nH]1 | ? | -52* | ? | -6 | -7 | 7%
Cc1ccc(S(=O)(=O)N2CCCCC2c2cccnc2)c(C)c1C (stereo not drawn) | ? | 0 | 23µM* | 5 | / | -8%

Bioassay records deposited in PubChem by National Center for Advancing Translational Sciences (NCATS).
